LDHA inh: blocks human lactate dehydrogenase A | P00338 | purified LDHA, NADH/diaphorase-resazurin fluorescence; stronger effect = lower value | activity change, % (values are at about 110 or 230 µM) | hit rate 0.15% among 480,000 | AID 1347041; in the data active = activity change below about -30%; inconclusive = mostly about -25% to -30%;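 note: plate controls were DMSO wells for no effect and wells without enzyme for full effect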
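Enzyme activity of human lactate dehydrogenase 5 (2 nM; 0.06 mM NADH, 0.2 mM pyruvate, 5 min, RT) is measured via a resazurin/diaphorase fluorescence readout of residual NADH.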
PKM2 activator: increases activity of human pyruvate kinase M2. Potency, µM (titrated, usually from 57.5 µM), inactives show top-dose activation, usual class: activators. AID 1631. P14618. purified PKM2, Kinase-Glo ATP luminescence, activation; response scale: 0% is enzyme alone, no compound. hit rate 0.34% among 260,000; note: potency is the fitted concentration of half-maximal effect; nearly all actives have a fitted effect of over 55% in size
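hPK-M2, >95% pure; 0.1 mM ADP / 0.5 mM PEP final; imidazole pH7.2 buffer w/ 7 mM MgCl2, 50 mM KCl; 1 h RT; Kinase-Glo lum. Intermediate enzyme activity for dual inhibitor/activator qHTS.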
TrxR1 substrate: substrates of rat thioredoxin reductase 1. Potency, µM (top dose mostly 114 µM), for the others: at the top dose activity change, negative = substrate turnover. purified TrxR1 substrate turnover, NADPH consumption readout. hit rate 0.01% among 390,000. O89049; note: potency is the fitted concentration of half-maximal effect; nearly all actives have a fitted effect of over 50% in size
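Rat TrxR1, dispensed at 90 nM, was prereduced with 400 uM NADPH (final) for 5 min at ~22 deg C, then incubated with compound 15 min before 400 uM selenite. A first-read NADPH fluorescence drop versus no-compound background flagged substrates.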
GLS inhibitor: blocks human kidney-isoform glutaminase activity | O94925 | GLS enzymatic activity, qHTS titration | Potency, µM (highest dose often 45.5 µM), without a hit: top-dose activity change, negative = inhibition, hits mostly inhibitors | hit rate 0.21% among 410,000 | AID 624170; note: potency is the fitted concentration of half-maximal effect
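Read-out is an Amplex red fluorescence increase coupled through glutamate oxidase and HRP, measured before and after 30 min room-temperature incubation. hKGA is in 45 mM KH2PO4 (pH 8.2) with 0.02% Tween-20; glutamine added as 1mM solution.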
TrxR1 inh: blocks rat thioredoxin reductase 1; O89049; recombinant rTrxR1, NADPH fluorescence consumption, selenite substrate; Potency, µM (series often up to 114 µM), for the others: top-dose activity change, negative = inhibition, hits mostly inhibitors; hit rate 1% among 390,000; AID 588453; note: potency is the fitted concentration of half-maximal effect; nearly all actives have a fitted effect of over 65% in size
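Rat TrxR1 (90 nM in the dispensed reagent) was pre-reduced with 400 uM NADPH for 5 min at room temperature, then incubated with compound for 15 min. After 400 uM selenite was added, NADPH fluorescence (Ex 340/Em 450 nm) was followed for 8 min.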
mIDH1 inhibitor: blocks human mutant IDH1 R132H enzyme; O75874; IDH1-R132H enzyme, NADPH consumption, diaphorase/resazurin fluorescence; Potency, µM (doses to about 76.6 µM), without a hit: at the top dose activity change, negative = inhibition, usual class: inhibitors; hit rate 0.093% among 390,000; note: potency is the fitted concentration of half-maximal effect; nearly all actives have a fitted effect of over 65% in size
Target sequence (O75874 whole entry R132H, stated change not applied): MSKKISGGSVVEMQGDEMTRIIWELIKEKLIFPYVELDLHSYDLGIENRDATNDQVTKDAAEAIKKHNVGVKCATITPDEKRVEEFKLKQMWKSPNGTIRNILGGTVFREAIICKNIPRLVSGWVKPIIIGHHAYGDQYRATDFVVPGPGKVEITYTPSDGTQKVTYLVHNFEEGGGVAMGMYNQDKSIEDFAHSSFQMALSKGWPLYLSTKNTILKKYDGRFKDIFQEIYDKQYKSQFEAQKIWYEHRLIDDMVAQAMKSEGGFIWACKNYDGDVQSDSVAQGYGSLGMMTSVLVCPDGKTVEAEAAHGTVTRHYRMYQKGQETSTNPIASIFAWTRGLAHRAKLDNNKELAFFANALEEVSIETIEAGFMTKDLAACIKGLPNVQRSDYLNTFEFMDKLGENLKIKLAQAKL
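IDH1-R132H (0.5 ug/mL) preincubated 30 min with compound, then NADPH (0.016 mM) and alpha-KG (2 mM) added; 80 min at RT, pH 7.5. Remaining NADPH coupled via diaphorase/resazurin to fluorescence (540/590 nm); concentration-response curves normalized to no-enzyme control.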
Active calls of the source: *; ? = inconclusive; nt = no result shown; [ ] = another dose, or the depositor's remark. An excerpt weighted towards active compounds, which were near 1.4% of everything screened. Unless noted, calls come from the whole dose curve; as a rule, active = well fitted curve in the direction sought with a large enough effect; inconclusive = small, poorly fitted or top-dose-only effect, or another doubt; inactive = no such curve, though single readings can be large; an effect the other way counts as inactive or inconclusive. Unless noted, % is set by controls: 0 for no effect and ±100 for the full control effect.

SMILES	LDHA inh	PKM2 activator	TrxR1 substrate	GLS inhibitor	TrxR1 inh	mIDH1 inhibitor
CCOc1cc(/C=C2\CN(C)C/C(=C\c3ccc(O)c(OCC)c3)C2=O)ccc1O	8	nt	-16%	-3%	56µM*	-1%
CSc1ccc(CN2CCC(N3CC(C)OC(C)C3)CC2)cc1 (stereo not given)	-24	-5%	1%[57.1 µM]	-8%	1%[57.1 µM]	4%
Cn1c2ccc(F)cc2c2nnc(SCC(=O)Nc3cccc(O)c3)nc21	-2	0.32µM*	-1%	14%	22%	-13%
CCOc1ccc(NC(=O)c2nc(S(=O)(=O)Cc3ccc(C)cc3)ncc2Cl)cc1	9	nt	-5%	nt	?	nt
COc1ccc(-c2cc(C#N)nc(NN)n2)cc1	-2	-3%	1%[57.1 µM]	18µM*	-6%[57.1 µM]	0%
C=CCn1c(N)c(C(=O)NCc2ccco2)sc1=S	-5	8.9µM*	1%	-6%	3%	3%
CCOc1ccc(NC(=O)CSc2ccc(-c3ccco3)nn2)cc1	-4	-13%	4%	0%	?	-1%
O=S(=O)(c1ccc2c(c1)OCCO2)N1CCN(S(=O)(=O)c2ccc(Cl)cc2F)CC1	-8	nt	nt	nt	nt	nt
Cc1ccc(S(=O)(=O)NC2CCCCCCC2)cc1	-2	3%[11.5 µM]	0%	-12%	23%	4%
Cc1ccc(-c2nc3ccc(C)cc3nc2-c2ccc(C)cc2)cc1	0	nt	nt	nt	nt	nt
O=C1/C(=C/c2ccc(O)c(O)c2)SC(=S)N1Nc1ccccc1	19	2%	-5%	46%	-2%	-2%
c1ccc(CCCOCC2CCNCC2)cc1	-2	nt	nt	nt	nt	nt
COc1ccccc1N1CCN(CC(=O)NCC2CCCO2)CC1 (stereo not given)	-43*	7%	-3%	17%	-12%	3%
O=C(c1ccccc1)c1ccc(OCCOCCN2CCN(Cc3ccccc3)CC2)cc1	?	-4%	1%[57.1 µM]	2%	23%[57.1 µM]	13%
O=C(NCc1ccco1)c1ccccc1NS(=O)(=O)c1ccc(Cl)s1	1	0%	1%	1%	45µM*	0%
CN1C(=O)CC(Nc2cccc3cccc(N)c23)C1=O (stereo not given)	5	1%	1%	12%	45µM*	0%
CCC(NC(=O)C1CCOC1)C12CC3CC(CC(C3)C1)C2 (stereo not given)	8	nt	nt	nt	nt	nt
Cc1cc2n(n1)SC(Nc1ccc(F)c(Cl)c1)N2 (stereo not given)	-3	3%	3%[57.1 µM]	20%	14µM*	3%
CCCn1c(=O)c2ccccc2n2c(=S)[nH]nc12	-1	nt	2%	-24%	-6%	2%
O=C(O)c1[nH]c2ccccc2c1C(c1ccccc1)c1c(C(=O)O)[nH]c2ccccc12	-8	8%	1%	11µM*	3%	-2%
CCOc1ccccc1CNC(=O)CN1C(=O)c2cccnc2Oc2ccc(Cl)cc21	-12	nt	-1%	0%	5%	-9%
Cc1nc2ccccc2c(C)c1C(=O)NC1CCCCC1	4	nt	nt	nt	nt	nt
Nc1c(Cl)cc(C23CC4CC(CC(C4)C2)C3)cc1Cl	13	nt	nt	nt	nt	nt
COc1ccccc1-c1nnc(SCC(=O)N(C)C2(c3ccccc3Cl)CCCCC2=O)n1C (stereo not given)	-3	nt	nt	nt	nt	nt
O=[N+]([O-])c1cccc(Cl)c1NCCNS(=O)(=O)c1ccccc1	-4	14µM*	-3%	-12%	1%	-3%
C[C@H](NC(=O)c1ccc(Cl)cc1)C(=O)OCn1nnc2ccccc2c1=O	-13	nt	0%	5%	1%	1%
C/C(=N\Nc1ccc(Cl)c(C(=O)O)c1)c1cccc2ccccc12	25	4%	2%	11µM*	-13%	12%
Cc1nn(-c2ccccn2)c2c1C(=O)C(Br)CC2 (stereo not given)	29	18%	-6%	?	13µM*	17%
